According to PubChem BioAssay AID504339 (National Center for Advancing Translational Sciences (NCATS), 2011):
In all, about 390,000 compounds went through this assay and about 17,000 (4.4%) were called active. A call without a number means that no potency is given here. About 8% were inconclusive and are not listed. Calls come from the whole dose curve; as a rule, active = well fitted inhibition curve with a large enough effect; inconclusive = small, poorly fitted or top-dose-only effect; inactive = no such curve, though single readings can be large or run the other way. Only a selection was taken, and actives are over-represented in it overall.

These molecules were tested against Lysine-specific demethylase 4A (Homo sapiens) (UniProt O75164) (assay: qHTS Assay for Inhibitors of JMJD2A-Tudor Domain). Settings: AlphaScreen JMJD2A-Tudor / H3K4me3 peptide binding; series mostly up to 114 µM.
Note: nearly all actives have a fitted effect of over 50% in size.
Potency is the fitted concentration of half-maximal effect.

Sequence of Lysine-specific demethylase 4A (Homo sapiens) (O75164 whole entry, looked up, the tested form may be a part): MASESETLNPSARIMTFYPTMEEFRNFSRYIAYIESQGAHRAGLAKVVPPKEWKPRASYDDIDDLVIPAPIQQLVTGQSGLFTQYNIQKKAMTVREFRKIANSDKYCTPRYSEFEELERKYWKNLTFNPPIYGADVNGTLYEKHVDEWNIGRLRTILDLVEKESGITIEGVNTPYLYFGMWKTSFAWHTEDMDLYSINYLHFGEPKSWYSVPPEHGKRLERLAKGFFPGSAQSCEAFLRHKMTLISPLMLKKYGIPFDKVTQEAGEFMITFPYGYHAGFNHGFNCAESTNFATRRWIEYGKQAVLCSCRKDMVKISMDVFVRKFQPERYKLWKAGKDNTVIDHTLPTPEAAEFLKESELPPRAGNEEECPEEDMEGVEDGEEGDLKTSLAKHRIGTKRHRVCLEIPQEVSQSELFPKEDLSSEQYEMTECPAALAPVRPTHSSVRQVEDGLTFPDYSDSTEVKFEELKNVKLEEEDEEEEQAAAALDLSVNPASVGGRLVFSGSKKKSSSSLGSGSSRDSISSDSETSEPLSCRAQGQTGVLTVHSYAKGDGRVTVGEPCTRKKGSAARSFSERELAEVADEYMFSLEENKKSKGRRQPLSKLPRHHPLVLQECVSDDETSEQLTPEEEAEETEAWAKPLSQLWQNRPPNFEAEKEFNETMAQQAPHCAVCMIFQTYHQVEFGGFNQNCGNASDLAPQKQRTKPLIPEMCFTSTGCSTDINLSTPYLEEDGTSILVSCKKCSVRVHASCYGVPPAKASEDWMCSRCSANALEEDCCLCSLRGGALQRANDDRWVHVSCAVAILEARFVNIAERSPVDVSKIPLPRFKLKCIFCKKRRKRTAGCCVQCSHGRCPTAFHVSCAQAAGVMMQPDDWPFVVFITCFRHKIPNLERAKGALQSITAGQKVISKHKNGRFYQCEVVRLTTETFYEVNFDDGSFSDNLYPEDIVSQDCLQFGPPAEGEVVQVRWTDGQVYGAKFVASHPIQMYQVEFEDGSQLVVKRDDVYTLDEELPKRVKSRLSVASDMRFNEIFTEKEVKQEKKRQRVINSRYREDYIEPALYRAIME

Compound	Potency	activity change, negative = inhibition
COC(=O)/C=C\C(=O)Nc1cccc([N+](=O)[O-])c1	17.8 µM (active)	
CCNCCC(=O)N1c2ccccc2Sc2ccc(NC(=O)OCC)cc21	inactive	
O=C(NCCS(=O)(=O)N1CCN(c2ccc(F)cc2)CC1)c1ccccc1Br	inactive	
COc1ccc(OC)c(NC(=O)Cn2c(=O)n(Cc3ccccc3)c(=O)c3ccccc32)c1	inactive	
COCCNS(=O)(=O)c1cc(-c2nn3c(C)nnc3c3ccccc23)ccc1C	inactive	
CCCCn1cc(S(=O)(=O)c2ccc(OCC)cc2)c(=O)c2cc(OC)c(OC)cc21	inactive	
O=[S+]([O-])(c1ccc(OC(F)(F)F)cc1)N1CCN([S+](=O)([O-])c2ccc3c(c2)OCCO3)CC1	inactive	
CCCCCCC1(C)NC(c2ccc3c(c2)OCO3)=CC(c2ccccc2O)N1 (stereo not drawn)		-14.6% [at 57.1 µM] (inactive)
CCOc1ccccc1C(=O)NCC(c1ccc(N(C)C)cc1)N1CCCC1 (stereo not drawn)	inactive	
Cc1cc(C(=O)N/N=C/c2cc([N+](=O)[O-])cc(C)c2O)n[nH]1	44.7 µM (active)	
COc1ccc(-c2nc(CN3CCC(C(=O)NCc4ccccc4)CC3)c(C)o2)cc1OC	inactive	
O=C(Nc1ccccc1[N+](=O)[O-])C1C(c2ccccc2)=C1c1ccccc1	inactive	
Cc1ccccc1CS(=O)(=O)CC1Nc2ccc(C(=O)NCc3ccc(Cl)cc3)cc2NC1=O (stereo not drawn)	inactive	
COc1ccc(OCCn2cc(C(=O)C3CCCCC3)c3ccccc32)cc1	inactive	
CCOc1ccc(CNC(=O)c2ccc3nc(CC)c(CC)nc3c2)cc1OC	inactive	
O=C1/C(=C/c2ccc(F)cc2)SC(=S)N1CCCC(=O)N1CCCCC1CCO (stereo not drawn)	44.7 µM (active)	
COc1ccc2oc(-c3ccc(C)c(NC(=O)c4sc5ccccc5c4Cl)c3)nc2c1	inactive	
Cc1ccc(C(=O)N2CCc3cc(CNC(=O)c4ccc(Br)cc4)ccc32)cc1	inactive	
Cc1cccc(C(=O)N2c3nc(-c4ccco4)nn3C3(CCCCC3)[C@@H]3CCCC[C@@H]32)c1	inactive	
O=C(Nc1ccccc1F)C(c1ccccc1)N1Cc2ccccc2C1=O (stereo not drawn)	inactive	
Cc1oc(-c2cccc(Cl)c2)[n+]([O-])c1C	79.4 µM (active)	
S=C(NCCc1ccccc1)NCc1ccccc1Cl	inactive	
COc1ccc(C2Nc3ccccc3C(=O)N2Cc2ccc(CNC(=O)CO)cc2)cc1COc1ccc(NC(C)=O)cc1 (stereo not drawn)	79.4 µM (active)	
Cc1cc2c(s1)c1cnn(Cc3cc(F)c(Cl)cc3Cl)c(=O)c1n2C	inactive	
COc1ccccc1-c1noc(-c2ccc(NCc3ccccc3)c([N+](=O)[O-])c2)n1	inactive	
O=C(CCS(=O)(=O)c1cc(Br)cc2c1N(C(=O)C1CC1)CC2)Nc1ccc(Br)cc1F	inactive	
CCn1c(SCC(=O)NC2CCCC2)nnc1-c1ccoc1C	inactive	
COc1ccc(Nc2ncc(F)c(N3CCOCC3)n2)cc1	inactive	
